Source: PubChem BioAssay AID1671193 (National Center for Advancing Translational Sciences (NCATS), 2021)
The campaign covered roughly 150,000 compounds. About 180 (0.12%) were called active. Another 6% or so got no clear call; they are omitted. For the sample, actives were picked, then their nearest neighbours and some compounds at random. A number with no mark means an inactive call. Calls follow the shape of the dose curve; as a rule, active = well fitted cell-killing curve with a large enough effect; inconclusive = small, poorly fitted or top-dose-only effect, or effect the other way; inactive = flat fitted curve, though single readings scatter.

Experiment: GF-AFC viability counterscreen for inhibitors of alpha-synuclein gene (SNCA) expression; also: nearly all actives have a fitted effect of over 30% in size
Conditions: HEK-293-SNCA-luc viability, GF-AFC fluorescence, 24 h; series mostly up to 57.1 µM; activity change, negative = cytotoxicity: at the top concentration
Description: Assay Submitter (PI): Daniel R. Scoles Ph.D.
Department of Neurology, University of Utah, Salt Lake City, Utah
Accumulation of alpha-synuclein is a main underlying pathological feature of Parkinson's disease (PD) and alpha-synucleinopathies, for which lowering expression of the alpha-synuclein gene (SNCA) is a potential therapeutic avenue. Using a cell-based luciferase reporter of SNCA expression we performed a quantitative high throughput screen (qHTS) of 155,885 compounds in dose response. The screening assay was generated using genome editing to insert the luciferase gene downstream and in frame of the SNCA gene in HEK-293 cells (1). A viability counterscreen using GF-AFC was used to eliminate cytotoxic and false positive compounds. After in silico analysis (clustering, removal of frequent hitter nuisance chemotypes), inhibitor compounds from the primary screen were selected for follow up and re-tested at 11-doses in the SNCA-luc cells (luciferase and GF-AFC confirmation), and in CMV-luc expressing cell line to flag general transcriptional repressors.
Described herein are the results of the GF-AFC viability counterscreen for SNCA inhibitors; inactivity (no decrease in fluorescence signal, not cytotoxic) is the desired output for this assay.
1. Dansithong, W., Paul, S., Scoles, D. R., Pulst, S. M., and Huynh, D. P. (2015) Generation of SNCA Cell Models Using Zinc Finger Nuclease (ZFN) Technology for Efficient High-Throughput Drug Screening. PLoS ONE 10, e0136930.
SEQUENCE No. (e.g., 1, 2, 3, etc.); […] (e.g., Cells, Incubation, Reagent, etc.); VALUE; DESCRIPTION
1; Cells; 4 uL; Dispense 1500 HEK-293-SNCA-luc cells/well into Greiner 1536-well white / solid bottom tissue culture treated plate. The plate was covered with metal lids with gas-exchange holes.
2; Incubate; 24 hours; Incubate at 37C, 5% CO2, 95% RH.
3; Compounds; 23 nL; Compounds and controls were transferred via a Kalypsys Pin Tool (Wako USA) equipped with a 1536-slotted pin array. The plate was covered with metal lids with gas-exchange holes.
4; Incubate; 24 hours; Incubate at 37C, 5% CO2, 95% RH.
5; Dispense; 1 uL; Dispense Gly-Phe-7-amino-4-trifluoromethylcoumarin (GF-AFC, prepared at 125 uM in PBS) was added. The plate was covered with metal lids with gas-exchange holes.
6; Incubate; 30 min; Incubate at 37C, 5% CO2.
7; Detector; Fluorescence; Measure fluorescence with ViewLux microplate reader (PerkinElmer) equipped with 405/10 excitation and 540/25 emission filters.
8; Dispense; 3 uL; Dispense ONE-Glo ([…]) lucifase detection reagent was added to each well. Plates were covered with metal lids with gas-exchange holes.
9; Incubate; 15 min; Incubate at room temperature.
10; Detector; Luminescence; Measure luminescence with ViewLux microplate reader (PerkinElmer) equipped with clear filters.
NOTES (numbers refer to sequence above)
1; HEK-293-SNCA-luc were cultured and suspended in phenol-red free DMEM (4.5 g/L glucose, 25 mM HEPES, cat #21063 (Thermo)).
3; Compounds were added to the assay plate in an 11-point intra plate dose response, 1:3 titration in DMSO with a final concentration range of […]. Vehicle-only plates, with DMSO being pin-transferred to every well, were inserted at the beginning of screening runs to confirm expected assay performance. Activity was normalized to wells containing medium only (-100% activity, full inhibition) and SNCA-luc cells treated with DMSO vehicle control (0% activity), contained on the same plate as test samples.
10; Signals were analyzed, and dose-response curves were fit using the Hill equation. Compounds in curve classes -1.1, -1.2, -2.1, -2.2 in the SNCA-luc assay were considered active. Compounds were eliminated from further consideration if also active (curve class -1.1, -1.2, -1.3, -1.4, -2.1, -2.2, -2.3, -2.4) in the GF-AFC cytotoxicity assay.
Potency is read from the fitted curve at half-maximal effect.

SMILES | activity change, negative = cytotoxicity | Potency
O=C(C1CC=CC1)N1CCC2(CC1)NCCc1c2[nH]c2ccccc12 | -15.1% [at 12.5 µM] | 
CC(C)Cc1ccc(CN2CCC3(CC2)Cc2ccccc2CNC3=O)cc1 | -13.9% | 
Cc1noc2c(Nc3ccc(Cl)cc3)cc(-c3cccnc3)nc12 | -15.1% [at 87.6 µM] | 
COc1cccc(-c2cn3c(n2)N(C(=O)Cc2ccccc2)CCC3)c1 | 4.12% | 
Cc1ccc(S(=O)(=O)N2CCCC(Cn3c(C4CC4)nc4cccnc43)C2)cc1C (configuration not stated) | 0.546% | 
CCNC(=O)N1CCCC1c1noc(CCC(=O)NC2CCCC2)n1 (configuration not stated) | 0.282% | 
COc1ccc(OC)c2nc(-c3cccc(C)c3)c(CN3CCCC(O)C3)cc12 (configuration not stated) | -18% | 
COc1ccc(-c2noc(C(=O)O)c2[C@@H](C)NS(=O)(=O)c2ccccc2)cc1 | 2.71% [at 87.6 µM] | 
O=C(NC1CCN(c2nc3ncccc3o2)CC1)c1ccc(Cl)nc1 | -25.4% | 
O=C(CCC[C@H]1NC[C@@H]2C[C@H]1CN(Cc1ccccc1)C2)N1CCN(C2CCCCC2)CC1 | -23.5% | 
COc1cc(CNCCOc2ccccc2)ccc1OCC(O)CN1CCOCC1 (configuration not stated) | -10.6% | 
O=C(NCCC1CCN(C(=O)Nc2ccc(F)cc2)CC1)c1ccccn1 | 2.57% | 
Cc1ccc(CSc2oc(-c3cccs3)nc2S(=O)(=O)c2ccc(C)cc2)cc1 | 9.59% | 
O[C@H]1[C@H](NCc2ccco2)[C@H]2CO[C@H](O2)[C@@H]1N1CCC(Cc2ccccc2)CC1 | 4.17% [at 87.6 µM] | 
O=C([C@H]1CCCN1C(=O)c1ccc(Cl)nc1)N1CCCC(c2nc3ccncc3[nH]2)C1 (some centres not stated) | -7.77% | 
O=C1C2CN(Cc3ccc4[nH]ccc4c3)CCC2OCCN1Cc1ccccc1F (configuration not stated) | -5.56% [at 87.6 µM] | 
CN(C(=O)CN1C(=O)NC2(CCOCC2)C1=O)c1ccccc1 | 0.394% | 
CCC1Oc2ccc(NC(=O)c3c(F)cccc3F)cc2CN(CCc2ccc(F)cc2)C1=O (configuration not stated) | 6.09% | 
COc1ccc(-n2nc(C)c([C@@H]3C=C[C@@H](NC(=O)Nc4ccccc4)C3)c2C)cc1 | -21% [at 87.6 µM] | 

SMILES | activity change, negative = cytotoxicity | Potency
COC(=O)[C@@H]1Cc2c([nH]c3ccccc23)[C@H]2C[C@@H](NCCN3CCOCC3)C[C@@H](c3ccccc3)N21 | -7.47% | 
COc1ccc(C)cc1NC(=O)Nc1cccc(-c2ccc(N3CCCCC3)nn2)c1 | -0.192% | 
O=C(NCc1ccc(F)cc1)N1CCC2(CC1)CC(OCC1CC1)CCO2 (configuration not stated) | 4.57% [at 12.5 µM] | 
CCOc1ccccc1NC(=O)N1CCCN(C)c2ccccc21 | -9.62% | 
COC(=O)[C@@H]1Cc2ncn(Cc3ccccc3)c2CN1C(=O)CC(C)(C)C | -4.83% [at 87.6 µM] | 
O=C(COc1ccc(F)cc1)NC1CCN(c2cc(-c3ccccc3)[nH]n2)CC1 | 1.28% | 
c1cnc2nc(C3CCN(C4CCCCC4)C3)[nH]c2c1 (configuration not stated) | -13.3% [at 87.6 µM] | 
O=C(NC1CCN(c2cc(-c3cccs3)[nH]n2)C1)c1ccc(Br)cc1 (configuration not stated) | -25.9% | 
COc1ccc(-n2c(=O)c(C(=O)Nc3ccccc3Cl)nc3cccnc32)cc1 | 12.9% | 
CCN(CC)CCCCNc1ncc2cc(-c3c(Cl)cccc3Cl)c(NC(=O)NC(C)(C)C)nc2n1 |  | 15 µM (active)
O=C(c1ccon1)N1CC[C@@H]2[C@@H](CCC(=O)N2CC2CCNCC2)C1 | 0.0233% | 
O=c1cc(-c2ccccn2)oc2c(-c3ccccc3F)nccc12 | -4.35% [at 87.6 µM] | 
O=C(NCC1CC1)c1coc(COc2ccc3c(c2)C(c2cccc(F)c2)N(C(=O)C2CC2)CC3)n1 (configuration not stated) | -14.2% | 
CC1=C[C@@H](CNC(C)C)[C@H](C(C)C)C[C@H]1Cc1nnc(-c2ccncc2)o1 | -22.8% [at 87.6 µM] | 
Cc1ccc(S(=O)(=O)N2CCCN(C)c3ccccc32)cc1Cl | -17.9% | 
O=C(Cc1cccc(F)c1)N1CCC2(CCC2N2CCOCC2)CC1 (configuration not stated) | 18.3% | 
O=C(NCC1CC1)c1cn(C2CN(C(=O)C3CCOC3)C2)nn1 (configuration not stated) | -3.5% | 
COc1nc2nc(CC3CC3)n(C)c2cc1-c1cccc(NC(C)=O)c1 | -14.5% [at 87.6 µM] | 
COc1ccccc1-c1cccc(CN2CCCC(C(=O)NCC3CC3)C2)c1 (configuration not stated) | -20.7% | 

SMILES | activity change, negative = cytotoxicity | Potency
COC(=O)C1=C(C)N=C2SC=C(CC(=O)N3CCCC3)N2C1c1cccc(F)c1 (configuration not stated) | -2.14% | 
O=C(C1CCCC1)N1C[C@@H](CO)[C@H](c2ccncc2)C1 |  | 20 µM (active)
O=C(c1cccc(O)c1)N1CCNc2cnc(Nc3cccc(F)c3)nc2C1 | -14.6% [at 87.6 µM] | 
COc1ccc(S(=O)(=O)N2CCC(n3cnnc3-c3ccccc3)CC2)cc1Cl | 11.8% | 
C[C@@H](c1ccccc1)N(C)C(=O)c1cc(COc2cccc(F)c2)[nH]n1 | -5.67% | 
COC(=O)[C@@H]1Cc2c([nH]c3ccccc23)[C@H]2C[C@@H](NCCN3CCOCC3)C[C@@H](c3ccccc3F)N21 |  | 28.2 µM (active)
CCCS(=O)(=O)c1ncc(Cl)c(C(=O)Nc2scc(-c3ccccc3)c2C(=O)OCC)n1 | -14.4% | 
COCCC(=O)N1CCCCCCNC(=O)[C@@H]2CCCC[C@@H]21 | -2.24% | 
O=c1c2nc(OCc3ccc(-n4cccn4)cc3)ccc2ncn1Cc1ccccc1 | -18.7% [at 87.6 µM] | 
Cc1ccc(CN2CCCCCNC(=O)[C@H]3C[C@H](C(=O)N4CCc5ccccc5C4)C[C@H]32)o1 | 3.43% | 
O=C(Nc1ccc(C(F)(F)F)cc1)C1=NO[C@@H]2CN(CCc3ccccc3)C[C@H]12 | 4.72% [at 87.6 µM] | 
Cc1nc(N(C)C)ncc1C(=O)NC(C(=O)O)c1c(C)n[nH]c1C (configuration not stated) | -18% | 
CC1=C[C@@H](CN2CCC(O)CC2)[C@H](C(C)C)C[C@H]1Cc1nnc(-c2ccccc2F)o1 | -25.2% [at 87.6 µM] | 
O=C(Nc1ccc(Cl)cc1)NC1CCN(C(=O)c2ccc(-c3cncnc3)cc2)CC1 | 0.645% [at 12.5 µM] | 
CC(=O)NC[C@H]1COCc2nc3cc(NC(C)=O)ccc3n21 | -1.47% [at 87.6 µM] | 
Cn1nccc1C(=O)NCCC1CCN(C(=O)Nc2ccccc2)CC1 | -3.2% | 
CC(=O)c1c(C)nn(C(C)CC(=O)N2C[C@H]3CC=CC[C@H]3C2)c1C (some centres not stated) | 2.51% | 
COc1ccc2c(c1)OCC(C(=O)NCc1cc3cc(OC)ccc3[nH]1)C2 (configuration not stated) | -0.849% | 
CCCN(Cc1nccn1C)C(=O)c1ccccc1C1CCNC1 (configuration not stated) | 0.415% | 
